According to the supplement of paper PMC10849652:
Targets with a hit are over-represented here; the source holds about 8,800 in all. About 0.5% of all pairs of compound and target were hits.

Assays:
Assay in all cases: log2 fold change, soluble protein after heating vs DMSO (PISA); higher = thermal stabilisation; K562 lysate, 10 uM; active = over 0.2 and 3.5 SD of the protein, either way, in both replicates (recomputed)
erlotinib = compound: C#Cc1cccc(Nc2ncnc3cc(OCCOC)c(OCCOC)cc23)c1 [erlotinib]
How it was run: (§1)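 Quantification was by TMTpro 16plex LC-MS/MS with equalised channel sums, applied to the supernatant after 21,000xg for 90 min. Samples were crude K562 extract at 1 mg/mL protein in PBS pH 7.4 with 1 mM MgCl2, treated with 10 μM compound for 30 min, heated for 3 min across 48°C-58°C, pooled and brought to 0.5% NP-40 at 4°C. Values are log-two fold changes in thermal stability relative to solvent controls, from duplicates.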

[1] = compound: C/C(=N\NC(=O)C1=CC(=CC=C1)S(=O)(=O)N2CCOCC2)/C3=C(C=CC(=C3)Cl)O
How it was run: as §1

[2] = compound: C1=CC(=CC=C1C2=NC3=C(N2)C=C(C=C3)C(=O)N)OC4=CC=C(C=C4)Cl
How it was run: as §1

[3] = compound: C1=CC2=C(C=CC(=C2)/C=C\3/C(=O)NC(=NCC4=CC=CS4)S3)N=C1
How it was run: as §1

[4] = compound: C1=CC2=NC=CN=C2C=C1/C=C/3\C(=O)NC(=O)S3
How it was run: as §1

[5] = compound: C1=CC=C(C=C1)C2=NC(=C(N2)C3=CC=NC=C3)C4=CC(=C(C=C4)Cl)O
How it was run: as §1

[6] = compound: C1=CC=C2C(=C1)C3=NNC4=CC=CC(=C43)C2=O
How it was run: as §1

[7] = compound: C1CCN(C1)C(=O)NC2=CC=CC(=C2)NC3=NC=C(C(=N3)NCCC4=CN=CN4)Br
How it was run: as §1

[8] = compound: C1CN(CCC1(CC2=CC=C(C=C2)Cl)N)C3=NC=NC4=C3C=CN4
How it was run: as §1

IRAK-1-4 Inhibitor I = compound: C1COCCN1CCN2C3=CC=CC=C3N=C2NC(=O)C4=CC(=CC=C4)[N+](=O)[O-] [IRAK-1-4 Inhibitor I]
How it was run: as §1

ibrutinib = compound: C=CC(=O)N1CCC[C@@H](n2nc(-c3ccc(Oc4ccccc4)cc3)c3c(N)ncnc32)C1 [ibrutinib]
How it was run: as §1

[9] = compound: CC(=O)c1cnc2ccc(-c3cc(Cl)c(O)c(Cl)c3)nc2c1N[C@H]1CC[C@H](CN(C)C)CC1
How it was run: as §1

ralimetinib = compound: CC(C)(C)Cn1c(N)nc2ccc(-c3[nH]c(C(C)(C)C)nc3-c3ccc(F)cc3)nc21 [ralimetinib]
How it was run: as §1

[10] = compound: CC(C)(O)CC(=O)NCCn1ccc2ncnc(Nc3ccc(Oc4cccc(C(F)(F)F)c4)c(Cl)c3)c21
How it was run: as §1

[11] = compound: CC(C)C1=C2N=C(C=C(N2N=C1)NCC3=CC=CC=C3)NCCCCCCN
How it was run: as §1

[12] = compound: CC1=C(C(CC(=O)N1)C2=CC=C(C=C2)C(F)(F)F)C(=O)NC3=C(C=C4C(=C3)C=NN4)F
How it was run: as §1

[13] = compound: CC1=C(C2=C(C=C1)C(=O)C3=CC=CC=C3N2CCCN)C
How it was run: as §1

[14] = compound: CC1=C(C=C(C=C1)NC(=O)C2=CC(=CC=C2)C(C)(C)C#N)NC3=CC4=C(C=C3)N=CN(C4=O)C
How it was run: as §1

[15] = compound: CC1=C(C=C(C=C1)NC(=O)C2=CC(=CC=C2)N(C)C)NC(=O)C3=CC=C(C=C3)O
How it was run: as §1

[16] = compound: CC1=CC=C(C=C1)SC2=C3C=C(SC3=CN=C2)C(=O)N
How it was run: as §1

Measured: log2 fold change

MRPL15 (UniProt Q9P015)
inactive: erlotinib 0.037 | [1] -0.16 | [2] 0.051 | [3] -0.026 | [4] -0.055 | [5] -0.017 | [6] 0.004 | [7] -0.023 | [8] -0.016 | IRAK-1-4 Inhibitor I 0.034 | ibrutinib 0.003 | [9] -0.078 | ralimetinib -0.024 | [10] -0.056 | [11] -0.01 | [12] -0.007 | [13] -0.133 | [14] 0.032 | [15] 0.009 | [16] -0.023

MECR (UniProt Q9BV79)
inactive: erlotinib -0.019 | [1] 0.027 | [2] -0.005 | [3] -0.028 | [4] 0.012 | [5] -0.038 | [6] -0.035 | [7] -0.053 | [8] 0.079 | IRAK-1-4 Inhibitor I 0.025 | ibrutinib 0.025 | [9] -0.029 | ralimetinib -0.006 | [10] -0.049 | [11] 0.008 | [12] 0.008 | [13] 0.058 | [14] -0.006 | [15] 0.006 | [16] 0.011

MBOAT2 (UniProt Q6ZWT7)
UniProt Q6ZWT7, sequence (Q6ZWT7 whole entry, looked up): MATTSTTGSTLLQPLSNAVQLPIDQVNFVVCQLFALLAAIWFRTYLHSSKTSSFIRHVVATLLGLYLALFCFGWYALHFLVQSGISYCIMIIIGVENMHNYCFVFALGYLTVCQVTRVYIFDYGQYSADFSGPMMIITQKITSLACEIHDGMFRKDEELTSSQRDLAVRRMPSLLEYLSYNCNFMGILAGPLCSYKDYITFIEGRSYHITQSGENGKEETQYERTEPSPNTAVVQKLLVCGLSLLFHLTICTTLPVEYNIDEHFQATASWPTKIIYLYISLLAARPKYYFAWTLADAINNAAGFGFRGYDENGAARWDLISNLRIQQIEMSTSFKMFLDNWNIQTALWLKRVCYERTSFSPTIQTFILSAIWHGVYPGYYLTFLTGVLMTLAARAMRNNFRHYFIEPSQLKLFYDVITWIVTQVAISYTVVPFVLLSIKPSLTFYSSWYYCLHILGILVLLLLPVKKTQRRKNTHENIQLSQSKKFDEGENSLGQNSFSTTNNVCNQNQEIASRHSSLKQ
inactive: erlotinib -0.003 | [1] 0.014 | [2] -0.111 | [3] -0.022 | [4] -0.036 | [5] -0.007 | [6] -0.076 | [7] -0.148 | [8] -0.011 | IRAK-1-4 Inhibitor I -0.065 | ibrutinib -0.092 | [9] -0.039 | ralimetinib 0.137 | [10] 0.047 | [11] -0.047 | [12] 0.034 | [13] 0.031 | [14] 0.008 | [15] -0.117 | [16] 0.096

MCMBP (UniProt Q9BTE3)
UniProt Q9BTE3, sequence (Q9BTE3 whole entry, looked up): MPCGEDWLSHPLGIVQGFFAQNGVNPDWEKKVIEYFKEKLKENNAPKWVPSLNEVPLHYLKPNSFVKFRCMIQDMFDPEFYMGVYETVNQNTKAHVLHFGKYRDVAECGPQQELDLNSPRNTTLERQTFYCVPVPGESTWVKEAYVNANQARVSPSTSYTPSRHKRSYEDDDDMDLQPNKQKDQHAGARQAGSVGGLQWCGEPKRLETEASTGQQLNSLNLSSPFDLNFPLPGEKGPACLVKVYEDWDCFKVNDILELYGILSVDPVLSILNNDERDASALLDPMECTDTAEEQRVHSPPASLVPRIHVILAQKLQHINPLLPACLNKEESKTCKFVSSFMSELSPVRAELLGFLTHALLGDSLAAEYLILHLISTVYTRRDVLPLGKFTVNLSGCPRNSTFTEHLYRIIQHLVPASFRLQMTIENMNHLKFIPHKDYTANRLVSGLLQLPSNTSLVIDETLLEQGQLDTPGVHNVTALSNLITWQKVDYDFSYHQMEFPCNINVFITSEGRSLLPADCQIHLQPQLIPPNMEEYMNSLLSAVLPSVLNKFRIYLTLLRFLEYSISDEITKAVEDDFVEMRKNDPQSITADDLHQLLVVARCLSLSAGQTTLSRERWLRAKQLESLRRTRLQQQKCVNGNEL
inactive: erlotinib 0.038 | [1] 0.069 | [2] 0.024 | [3] 0.063 | [4] 0.01 | [5] -0.017 | [6] 0.001 | [7] -0.023 | [8] 0.072 | IRAK-1-4 Inhibitor I 0 | ibrutinib 0.001 | [9] -0.007 | ralimetinib 0.016 | [10] 0.038 | [11] -0.009 | [12] 0 | [13] 0.008 | [14] 0.008 | [15] 0.011 | [16] 0.014

MAP4 (UniProt E7EVA0)
inactive: erlotinib 0.056 | [1] 0.01 | [2] 0.113 | [3] 0.045 | [4] -0.072 | [5] -0.004 | [6] -0.076 | [7] 0.071 | [8] 0.061 | IRAK-1-4 Inhibitor I 0.037 | ibrutinib 0.001 | [9] -0.009 | ralimetinib -0.038 | [10] -0.185 | [11] 0.036 | [12] -0.058 | [13] 0.008 | [14] 0.131 | [15] 0.005 | [16] -0.027

LAP3 (UniProt P28838)
UniProt P28838, sequence (P28838 whole entry, looked up): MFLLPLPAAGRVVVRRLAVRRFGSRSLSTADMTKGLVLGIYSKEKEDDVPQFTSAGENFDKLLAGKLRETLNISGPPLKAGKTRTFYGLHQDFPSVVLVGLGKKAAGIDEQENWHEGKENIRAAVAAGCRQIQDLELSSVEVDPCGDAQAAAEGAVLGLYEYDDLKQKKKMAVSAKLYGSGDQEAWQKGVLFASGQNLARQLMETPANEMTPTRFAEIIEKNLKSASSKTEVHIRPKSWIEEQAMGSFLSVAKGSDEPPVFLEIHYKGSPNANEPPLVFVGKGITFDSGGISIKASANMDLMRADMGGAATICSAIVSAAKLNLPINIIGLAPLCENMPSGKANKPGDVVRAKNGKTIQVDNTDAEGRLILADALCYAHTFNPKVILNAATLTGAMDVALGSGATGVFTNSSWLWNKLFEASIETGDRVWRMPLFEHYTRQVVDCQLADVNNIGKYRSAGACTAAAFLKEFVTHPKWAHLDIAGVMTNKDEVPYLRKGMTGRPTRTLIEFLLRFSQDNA
inactive: erlotinib -0.034 | [1] 0.08 | [2] 0.082 | [3] -0.022 | [4] 0.013 | [5] -0.026 | [6] -0.017 | [7] 0.027 | [8] 0.008 | IRAK-1-4 Inhibitor I 0.061 | ibrutinib 0.043 | [9] -0.03 | ralimetinib -0.05 | [10] -0.103 | [11] 0 | [12] -0.024 | [13] -0.042 | [14] 0.117 | [15] -0.009 | [16] -0.018

LYSMD3 (UniProt Q7Z3D4)
inactive: erlotinib -0.067 | [1] -0.051 | [2] 0.044 | [3] 0.069 | [4] 0.05 | [5] 0.007 | [6] -0.11 | [7] 0.037 | [8] 0 | IRAK-1-4 Inhibitor I -0.01 | ibrutinib 0.098 | [9] -0.072 | ralimetinib 0.003 | [10] -0.046 | [11] -0.045 | [12] -0.099 | [13] -0.003 | [14] 0.034 | [15] 0.005 | [16] -0.01

KIF11 (UniProt P52732)
UniProt P52732, sequence (P52732 whole entry, looked up): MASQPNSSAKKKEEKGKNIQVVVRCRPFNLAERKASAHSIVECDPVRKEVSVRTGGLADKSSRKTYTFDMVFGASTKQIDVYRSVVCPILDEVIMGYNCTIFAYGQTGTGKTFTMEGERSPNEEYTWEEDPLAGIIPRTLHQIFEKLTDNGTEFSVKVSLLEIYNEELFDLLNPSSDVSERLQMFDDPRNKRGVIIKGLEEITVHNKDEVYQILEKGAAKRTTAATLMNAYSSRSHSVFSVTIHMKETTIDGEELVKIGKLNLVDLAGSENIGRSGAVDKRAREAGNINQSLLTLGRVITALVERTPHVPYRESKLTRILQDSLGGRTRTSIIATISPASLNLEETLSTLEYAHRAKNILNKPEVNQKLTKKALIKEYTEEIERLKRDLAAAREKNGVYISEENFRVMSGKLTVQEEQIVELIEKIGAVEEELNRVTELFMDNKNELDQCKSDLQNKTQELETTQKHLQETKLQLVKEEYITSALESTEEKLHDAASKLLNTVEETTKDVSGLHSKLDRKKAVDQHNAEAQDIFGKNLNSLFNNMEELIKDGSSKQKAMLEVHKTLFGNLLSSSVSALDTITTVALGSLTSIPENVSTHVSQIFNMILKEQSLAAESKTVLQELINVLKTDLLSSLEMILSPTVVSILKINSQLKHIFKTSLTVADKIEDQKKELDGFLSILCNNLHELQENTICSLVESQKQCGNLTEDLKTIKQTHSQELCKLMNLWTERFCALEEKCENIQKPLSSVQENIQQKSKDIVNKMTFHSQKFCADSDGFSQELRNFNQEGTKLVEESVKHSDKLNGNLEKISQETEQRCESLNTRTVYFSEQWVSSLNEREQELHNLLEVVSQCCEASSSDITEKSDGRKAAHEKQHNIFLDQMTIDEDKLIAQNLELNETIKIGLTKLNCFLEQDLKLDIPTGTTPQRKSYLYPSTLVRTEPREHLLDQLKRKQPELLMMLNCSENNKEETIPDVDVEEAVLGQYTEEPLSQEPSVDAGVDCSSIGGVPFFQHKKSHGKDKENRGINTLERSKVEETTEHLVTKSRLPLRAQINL
inactive: erlotinib -0.014 | [1] 0.012 | [2] -0.016 | [3] -0.004 | [4] -0.004 | [5] -0.004 | [6] -0.023 | [7] -0.005 | [8] -0.013 | IRAK-1-4 Inhibitor I -0.033 | ibrutinib 0.005 | [9] -0.003 | ralimetinib 0.029 | [10] 0.01 | [11] 0.007 | [12] 0.005 | [13] 0.01 | [14] -0.019 | [15] 0.014 | [16] 0.015

KLC2 (UniProt Q9H0B6)
inactive: erlotinib -0.008 | [1] 0.065 | [2] 0.07 | [3] 0.008 | [4] -0.056 | [5] 0.004 | [6] -0.061 | [7] -0.048 | [8] -0.056 | IRAK-1-4 Inhibitor I -0.009 | ibrutinib 0.021 | [9] 0.01 | ralimetinib 0.003 | [10] 0.008 | [11] -0.001 | [12] -0.045 | [13] -0.036 | [14] 0.012 | [15] 0.016 | [16] -0.012

MARK1 (UniProt Q9P0L2)
UniProt Q9P0L2, sequence (Q9P0L2 whole entry, looked up): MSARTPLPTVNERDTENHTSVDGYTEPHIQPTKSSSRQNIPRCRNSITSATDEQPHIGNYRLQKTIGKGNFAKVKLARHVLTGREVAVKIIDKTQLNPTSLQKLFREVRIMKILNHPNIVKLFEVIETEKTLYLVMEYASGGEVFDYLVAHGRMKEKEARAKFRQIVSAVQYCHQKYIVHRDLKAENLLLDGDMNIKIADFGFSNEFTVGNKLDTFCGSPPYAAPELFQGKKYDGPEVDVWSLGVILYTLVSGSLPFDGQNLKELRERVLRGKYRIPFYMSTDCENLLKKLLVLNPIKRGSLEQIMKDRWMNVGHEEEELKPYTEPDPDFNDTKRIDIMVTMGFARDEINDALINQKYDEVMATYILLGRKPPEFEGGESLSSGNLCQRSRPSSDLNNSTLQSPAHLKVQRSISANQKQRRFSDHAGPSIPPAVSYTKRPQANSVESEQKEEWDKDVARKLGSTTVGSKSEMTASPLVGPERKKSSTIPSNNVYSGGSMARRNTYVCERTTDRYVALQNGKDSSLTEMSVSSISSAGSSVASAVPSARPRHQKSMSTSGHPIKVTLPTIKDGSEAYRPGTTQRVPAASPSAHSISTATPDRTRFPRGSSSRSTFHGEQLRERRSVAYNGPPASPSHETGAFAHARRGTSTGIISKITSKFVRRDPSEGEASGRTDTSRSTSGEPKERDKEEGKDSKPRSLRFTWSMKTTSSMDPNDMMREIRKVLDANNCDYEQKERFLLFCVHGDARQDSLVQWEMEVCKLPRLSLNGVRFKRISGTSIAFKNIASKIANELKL
inactive: erlotinib 0.105 | [1] 0.006 | [2] -0.018 | [3] 0.029 | [4] -0.01 | [5] -0.001 | [6] -0.26 | [7] -0.255 | [8] -0.111 | IRAK-1-4 Inhibitor I -0.045 | ibrutinib -0.006 | [9] -0.054 | ralimetinib 0.078 | [10] 0.046 | [11] 0.021 | [12] 0.011 | [13] 0.021 | [14] 0.07 | [15] 0.04 | [16] 0.007

MED10 (UniProt Q9BTT4)
UniProt Q9BTT4, sequence (Q9BTT4 whole entry, looked up): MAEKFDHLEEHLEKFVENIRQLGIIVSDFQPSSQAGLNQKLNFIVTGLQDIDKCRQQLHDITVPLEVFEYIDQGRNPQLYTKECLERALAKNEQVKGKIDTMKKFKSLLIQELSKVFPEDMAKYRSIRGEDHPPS
inactive: erlotinib 0.049 | [1] -0.077 | [2] 0.044 | [3] 0.028 | [4] -0.149 | [5] -0.015 | [6] 0.029 | [7] 0.102 | [8] 0.101 | IRAK-1-4 Inhibitor I -0.022 | ibrutinib -0.029 | [9] -0.087 | ralimetinib -0.015 | [10] -0.055 | [11] -0.019 | [12] -0.013 | [13] -0.025 | [14] 0.02 | [15] 0.074 | [16] 0.074

MFF isoform 2 (UniProt Q9GZY8)
inactive: erlotinib 0.006 | [1] -0.056 | [2] 0.021 | [3] -0.009 | [4] -0.014 | [5] -0.035 | [6] -0.005 | [7] 0.024 | [8] 0.037 | IRAK-1-4 Inhibitor I 0.018 | ibrutinib 0.007 | [9] -0.044 | ralimetinib -0.03 | [10] -0.033 | [11] -0.052 | [12] 0 | [13] 0.004 | [14] 0.032 | [15] 0.022 | [16] -0.024

MLXIP (UniProt Q9HAP2)
inactive: erlotinib 0.011 | [1] 0.003 | [2] 0.027 | [3] 0.01 | [4] -0.017 | [5] 0.04 | [6] -0.011 | [7] -0.025 | [8] -0.01 | IRAK-1-4 Inhibitor I 0.003 | ibrutinib 0.045 | [9] 0.007 | ralimetinib -0.006 | [10] -0.035 | [11] 0.028 | [12] -0.033 | [13] -0.015 | [14] -0.015 | [15] -0.011 | [16] -0.015

MAPK1 (UniProt P28482)
UniProt P28482, sequence (P28482 whole entry, looked up): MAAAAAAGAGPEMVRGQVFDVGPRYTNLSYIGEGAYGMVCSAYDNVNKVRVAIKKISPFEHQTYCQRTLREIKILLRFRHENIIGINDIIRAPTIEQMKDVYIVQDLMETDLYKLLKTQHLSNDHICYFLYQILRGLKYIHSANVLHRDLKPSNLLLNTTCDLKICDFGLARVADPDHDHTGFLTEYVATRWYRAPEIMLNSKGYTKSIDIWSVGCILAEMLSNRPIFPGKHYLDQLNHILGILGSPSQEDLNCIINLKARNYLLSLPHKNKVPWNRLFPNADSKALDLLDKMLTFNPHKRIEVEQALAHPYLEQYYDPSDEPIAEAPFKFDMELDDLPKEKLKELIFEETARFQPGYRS
inactive: erlotinib -0.021 | [1] -0.017 | [2] 0.001 | [3] 0.001 | [4] -0.016 | [5] -0.003 | [6] 0.065 | [7] 0.017 | [8] 0.009 | IRAK-1-4 Inhibitor I -0.009 | ibrutinib 0.001 | [9] 0 | ralimetinib -0.066 | [10] 0.012 | [11] -0.029 | [12] -0.022 | [13] 0.023 | [14] -0.039 | [15] -0.03 | [16] 0.003

MCMBP isoform 2 (UniProt Q9BTE3)
inactive: erlotinib 0.084 | [1] 0.027 | [2] 0.282 | [3] -0.168 | [4] -0.156 | [5] -0.051 | [6] -0.411 | [7] 0.024 | [8] 0.055 | IRAK-1-4 Inhibitor I -0.016 | ibrutinib -0.032 | [9] -0.055 | ralimetinib -0.138 | [10] 0.068 | [11] 0.114 | [12] -0.111 | [13] -0.05 | [14] 0.063 | [15] 0.12 | [16] 0.005

LSS (UniProt P48449)
UniProt P48449, sequence (P48449 whole entry, looked up): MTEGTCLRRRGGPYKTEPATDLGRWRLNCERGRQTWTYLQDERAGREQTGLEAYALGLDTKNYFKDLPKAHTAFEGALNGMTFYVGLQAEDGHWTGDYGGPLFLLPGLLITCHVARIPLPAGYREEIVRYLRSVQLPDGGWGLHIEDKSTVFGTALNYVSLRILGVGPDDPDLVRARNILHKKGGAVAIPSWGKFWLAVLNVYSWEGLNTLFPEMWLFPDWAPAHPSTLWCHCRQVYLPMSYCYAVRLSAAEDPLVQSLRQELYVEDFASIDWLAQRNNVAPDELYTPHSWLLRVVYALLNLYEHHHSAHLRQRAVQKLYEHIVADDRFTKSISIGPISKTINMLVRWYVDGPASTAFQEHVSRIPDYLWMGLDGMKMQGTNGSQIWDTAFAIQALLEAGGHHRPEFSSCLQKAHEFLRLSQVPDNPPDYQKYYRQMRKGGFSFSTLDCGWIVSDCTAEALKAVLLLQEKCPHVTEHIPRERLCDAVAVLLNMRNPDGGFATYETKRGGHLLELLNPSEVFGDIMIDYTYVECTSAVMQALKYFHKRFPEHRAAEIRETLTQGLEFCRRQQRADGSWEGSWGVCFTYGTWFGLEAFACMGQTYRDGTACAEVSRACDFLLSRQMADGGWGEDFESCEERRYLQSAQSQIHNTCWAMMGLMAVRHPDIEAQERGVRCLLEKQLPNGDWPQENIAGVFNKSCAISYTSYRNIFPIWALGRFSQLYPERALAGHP
inactive: erlotinib -0.023 | [1] 0.057 | [2] 0.001 | [3] 0.053 | [4] -0.005 | [5] 0.037 | [6] -0.006 | [7] -0.094 | [8] 0.019 | IRAK-1-4 Inhibitor I 0 | ibrutinib -0.009 | [9] -0.018 | ralimetinib 0.14 | [10] 0.072 | [11] 0.026 | [12] 0.013 | [13] -0.131 | [14] -0.003 | [15] -0.04 | [16] -0.065
